Inhibition data for 31 compounds are collected here from PubChem BioAssay AID1626 (SRMLSC, 2009).

The campaign covered roughly 220,000 compounds. About 2,000 (0.91%) were called active. Roughly 2% stayed inconclusive and do not appear here. A selection follows. Entries with a potency or affinity are not part of this list. Unmarked numbers belong to inactive results. Rule as the data show it: inconclusive = inhibition above about 80% without an active follow-up result; inactive = below that; test concentration not stated here.

The assay in a line: M. tuberculosis H37Rv growth inhibitors, H37Rv strain (AID 1626).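 Also: bacteria incubated seven days before Alamar blue readout; 0% = bacteria only wells and 100% = bacteria with antibiotic wells.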 As to conditions: stronger effect = higher value, concentration not given here.
With `NNC(=O)C(Cc1ccccc1)NC(=O)OCc1ccccc1` (stereo unspecified), the inhibition was 3.92%.
Next, `O=C(Nc1ccc(Cl)c(Cl)c1)c1ccc(Cl)c(Cl)c1`: 2.4%; `Clc1ccc(C2=NCCN2)cc1`: 4.97%.
With `CCCN1C(=O)c2cc(C(=O)NCc3cccs3)ccc2C1O` (stereo unspecified) the figure was -13.3%; with `O=C(Nc1ccc(F)c(Cl)c1)C1CC(=O)n2c(nc3ccccc32)N1` (stereo unspecified), -5.64%.
As for `Cc1ccc(/C=N/N2CCN(c3ccccc3)CC2)cc1`, the inhibition was -2.14%.
Next, `O=c1cc(-c2cccs2)oc2ccc(Cl)cc12`: -2.31%; `O=c1c(O)c(-c2cccs2)oc2ccccc12`: -4%; `Cc1cc(C(=O)NNS(=O)(=O)c2cccc(Cl)c2)nn1C(C)(C)C`: 2.6%.
Consider `CC(C)(C)NC(=O)Cn1c(Cl)nc2ccccc21`, for which the inhibition was -2.82%.
With `Nc1nc(-c2ccc3ccccc3c2)cs1` the figure was 67.7%; with `Fc1cccc(-c2csc(-c3ccno3)n2)c1`, 0.3%; with `COc1ccc(-c2csc(N)n2)cc1`, 84.2%.
With `COc1ccc(OCc2csc(N)n2)cc1` the figure was -2.49%; with `Nc1nc(-c2ccccc2)cs1`, 56.7%; with `Nc1nc(-c2ccc(-c3ccccc3)cc2)cs1`, -0.75%.
Next, `CC(=O)Nc1cccc(-c2csc(N)n2)c1`: 1.85%; `Cc1ccc(OCc2csc(N)n2)cc1`: 2.65%.
As to `CCCCOc1ccc(NC(=O)C(=O)NCCC2=CCCCC2)cc1`, the inhibition is -6%.
As for `Cc1ccc(NC2=NC3(CCCC3)N=C(N)N2)c(C)c1`, the inhibition was -0.52%.
For `CCC1CCCCN1C(=O)CSc1nnc(CNC(=O)COc2ccc(Cl)cc2)o1` (stereo unspecified), the inhibition is 0.62%.
Next, `CC(=O)Nc1ccc(C(=O)NCC(=O)OCc2ccccc2F)cc1`: 8.24%.
On to `C=CCNC(=O)c1sc(-c2ccccc2)nc1C`, for which the inhibition is -4.4%.
Next, `COCCn1c(SCC(=O)N2CCN(c3ccccc3)CC2)nc2c(c1=O)SC(C)C2` (stereo unspecified): -6.25%; `O=C(COC(=O)c1cccs1)NCC1CCCO1` (stereo unspecified): -10.3%; `COC(=O)Nc1ccc(S(=O)(=O)NCc2ccccn2)cc1`: 4.77%.
For `Cc1ccc2c(c1)C1CN(C)CCC1N2C(=O)c1cccc(S(=O)(=O)N(C)C)c1` (stereo unspecified), the inhibition was 1.67%.
Next, `COCCOc1ccc(C(F)(F)F)cc1Nc1nc2ccccc2o1`: 11.7%; `COc1cc(/C=N/OCC(=O)Nc2cc(C)on2)ccc1OCc1ccccc1`: 6.49%.
With `CC1CCCN(c2c([N+](=O)[O-])cc(C(=O)O)cc2[N+](=O)[O-])C1` (stereo unspecified), the inhibition was -5.57%.
With `O=[N+]([O-])c1ccc(N2CCCCC2)s1` the figure was 48.3%.

Broadly, the inhibition is the drop in the measured response relative to a control, in per cent.
